PubChem BioAssay (Tox21)
Where “and” joins values, the source holds several entries; their conditions need not be identical. Identical values can stand only once. Records with an inconclusive call do not appear. Where a call stands in place of a potency, no number is given. Values without a mark were called inactive. Calls of active or inactive are those of the source. Calls follow the shape of the dose curve; as a rule, active = well fitted curve in the direction sought with a large enough effect in the repeat runs; inconclusive = weak or mixed curves; inactive = no such curve, though single readings can be large; an effect the other way counts as inactive or inconclusive.

experiment: qHTS assay to identify small molecule agonists of the RXR signaling pathway - cell viability counter screen (AID 1159529); conditions: RXR-alpha-bla HEK293T viability, CellTiter-Glo, 16 h; series mostly up to 76.8 µM; activity change, negative = cytotoxicity: at the top concentration; also: nearly all actives have a fitted effect of over 50% in size;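 as to activity change, negative = cytotoxicity: HEK 293T cells carrying an RXR-alpha UAS beta-lactamase reporter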
In short: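 Viability read-out for the RXR-alpha agonist qHTS: luminescent CellTiter-Glo signal after 30 min at RT. HEK 293T bla reporter cells, 2% charcoal-stripped FBS, 16 hr compound incubation; tetraoctyl ammonium bromide as cytotoxic control.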
Potency is read from the fitted curve at half-maximal effect.

Row | Compound | activity change, negative = cytotoxicity | Potency
1 | CC(C)(C)NCC(O)c1cc(O)cc(O)c1 (configuration not stated) | 11.8% [at 35.3 µM] | –
2 | C/C=C/c1ccc(OCC)c(O)c1 | – | inactive
3 | Cc1ccnc2c1NC(=O)c1cccnc1N2C1CC1 | – | inactive
4 | COC(c1ccccc1)(c1ccccc1)[C@H](Oc1nc(C)cc(C)n1)C(=O)O | 1.22% [at 35.3 µM] | –
5 | NC(=Nc1ccccc1)Nc1ccccc1 | – | inactive
6 | CCC(C)(Oc1ccc(C2(c3ccc(OC(C)(CC)C(=O)O)cc3)CCCCC2)cc1)C(=O)O (configuration not stated) | 1.48% [at 35.3 µM] | –
7 | CNC1(C)C2CCC(C2)C1(C)C (configuration not stated) | 5.14% [at 35.3 µM] | –
8 | CCC[C@H](N[C@@H](C)C(=O)N1[C@H](C(=O)O)C[C@@H]2CCCC[C@@H]21)C(=O)OCC | – | inactive
9 | CCc1cc(C(C)(C)C)c(O)c(C(C)(C)C)c1 | – | inactive
10 | CCCCCCCCCCCC[N+](C)(C)C | – | 54.8 µM (active) and 54.9 µM (active) and 49 µM (active)
11 | CC(C)(c1ccccc1)c1ccc(Nc2ccc(C(C)(C)c3ccccc3)cc2)cc1 | – | inactive
12 | c1ccc2n[nH]nc2c1 | – | inactive
13 | Nc1nc2ccccc2[nH]1 | – | inactive
14 | NC(Cc1ccc(Cl)cc1)C(=O)O (configuration not stated) | 5.89% [at 0.29 µM] | –
15 | Oc1c(Cl)cc(Cl)c(Cl)c1Cc1c(O)c(Cl)cc(Cl)c1Cl | – | 34.6 µM (active) and 49 µM (active) and 19 µM (active)
16 | CN1C(=O)c2ccc([N+](=O)[O-])cc2C1=O | -5.3% | –
17 | O=C(O)c1cccc(C(=O)O)c1 | – | inactive
18 | COc1ccc(COC(C)=O)cc1 | – | inactive
19 | CCc1ccc(C(c2ccc(CC)cc2)C(Cl)Cl)cc1 | – | 35.2 µM (active)
20 | Oc1ccc(Cl)cc1Cc1cc(Cl)ccc1O | – | 49.9 µM (active)
21 | COC(=O)/C=C/c1ccccc1 | – | inactive
22 | Nc1ccc(O)cc1 | 5.91% [at 35.3 µM] | –
23 | CC1=CC(=O)c2ccccc2C1=O | – | 24.5 µM (active) and 21.3 µM (active)
24 | Nc1cc(Cl)c(-c2cc(Cl)c(N)cc2Cl)cc1Cl | – | 17.4 µM (active)
25 | COC(=O)c1cccc(C(=O)OC)c1 | – | inactive

experiment: qHTS assay to identify small molecule antagonists of the retinoid acid receptor (RAR) signaling pathway - cell viability counter screen (AID 1159551); conditions: C3RL4 cells viability, ATP luminescence (CellTiter-Glo), 6 h; series mostly up to 92.4 µM; activity change, negative = cytotoxicity: at the top concentration; also: nearly all actives have a fitted effect of over 35% in size
In short: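 Cytotoxicity counter screen in C3RL4 cells: 6 h compound exposure with 1 uM retinol (final), viability from cellular ATP by luminescence.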

Row | Compound | Potency | activity change, negative = cytotoxicity
26 | Cc1cc(C2(c3cc(C)c(O)cc3C)OS(=O)(=O)c3ccccc32)c(C)cc1O | inactive | –
27 | CCCCCCCCCCCCCC[P+](CCCC)(CCCC)CCCC | 43 µM (active) and 43.3 µM (active) | –
28 | Cc1cc(C(C)(C)C)c(O)c(C(C)(C)C)c1 | inactive | –
29 | CCCCCC(=O)O[C@]1(C(C)=O)CC[C@H]2[C@@H]3CCC4=CC(=O)CC[C@]4(C)[C@H]3CC[C@@]21C | – | -2.88% [at 42.5 µM]
30 | C=C(C)C(=O)O | inactive | –
31 | OCCN1CCNCC1 | inactive | –
32 | CC1COC(=O)O1 (configuration not stated) | inactive | –
33 | CCCOC(=O)c1cc(O)c(O)c(O)c1 | inactive | –
34 | O | inactive | –
35 | c1ccc2c(c1)-c1cccc3c1c-2cc1ccccc13 | inactive | –
36 | CC[C@]1(O)C[C@@H]2CN(CCc3c([nH]c4ccccc34)[C@@](C(=O)OC)(c3cc4c(cc3OC)N(C)[C@H]3[C@@](O)(C(=O)OC)[C@H](OC(C)=O)[C@]5(CC)C=CCN6CC[C@]43[C@@H]65)C2)C1 | inactive | –
37 | Cc1cc(OCCOCC[N+](C)(C)Cc2ccccc2)ccc1C(C)(C)CC(C)(C)C | 60.8 µM (active) and 29.8 µM (active) | –
